Measurements from PubChem BioAssay (NCATS).
Several values for one entry are separate records, joined by “and”; a condition that tells them apart may be missing. Equal values may be shown once. Inconclusive results are not listed. Where a call stands in place of a potency, no number is given. Unmarked numbers belong to inactive results. Activity calls are given as the source filed them. Calls follow the shape of the dose curve; as a rule, active = well fitted curve in the direction sought with a large enough effect; inconclusive = small, poorly fitted or top-dose-only effect, or another doubt; inactive = no such curve, though single readings can be large; an effect the other way counts as inactive or inconclusive.

Tests used:
[1] = Quantitative highthroughput screen to assess conditional lethalithy of NOMO1 cells grown in RPMI1640 with untreated serum (RPMI+s) (AID 1963876); settings: NOMO1 AML cells in RPMI+serum, CellTiter-Glo viability, 48 h; series mostly up to 45.8 µM; also: nearly all actives have a fitted effect of over 35% in size
Procedure, shortened: (§1)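 Each medium arm—HPLM with 10% dialyzed FBS, or RPMI1640 with 5 mM glucose and 10% untreated or dialyzed FBS—was screened against an 11-point, 3-fold compound titration for 48 h at 37 °C, with CellTiter-Glo luminescence as endpoint.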

[2] = Quantitative highthroughput screen to assess conditional lethalithy of NOMO1 cells grown in RPMI1640 with dialyzed fetal bovine serum (RPMI+ds) (AID 1963877); settings: NOMO1 in RPMI+dialyzed FBS viability, ATP luminescence, 48 h; series mostly up to 45.8 µM; also: nearly all actives have a fitted effect of over 30% in size
Procedure, shortened: as §1

[3] = Quantitative highthroughput screen to assess conditional lethalithy of NOMO1 cells grown in Human Plasma-Like Medium with dialyzed fetal bovine serum (HPLM+ds) (AID 1963878); settings: NOMO1 AML cells in HPLM+ds, CellTiter-Glo viability, 48 h; series mostly up to 45.8 µM; also: nearly all actives have a fitted effect of over 35% in size
Procedure, shortened: as §1

[4] = Quantitative highthroughput screen to assess conditional lethalithy of P12 Ichikawa cells grown in Human Plasma-Like Medium with dialyzed fetal bovine serum (HPLM+ds) (AID 1963879); settings: ATP luminescence, 48 h; Potency: viability; series mostly up to 45.8 µM; also: nearly all actives have a fitted effect of over 35% in size
Procedure, shortened: as §1

[5] = Quantitative highthroughput screen to assess conditional lethalithy of P12 Ichikawa cells grown in RPMI1640 with dialyzed fetal bovine serum (RPMI+ds) (AID 1963880); settings: ATP luminescence, 48 h; Potency: P12-Ichikawa viability; series mostly up to 45.8 µM; also: nearly all actives have a fitted effect of over 35% in size
Procedure, shortened: as §1

[6] = Quantitative highthroughput screen to assess conditional lethalithy of P12 Ichikawa cells grown in RPMI1640 with untreated serum (RPMI+s) (AID 1963881); settings: ATP luminescence, 48 h; Potency: viability; series mostly up to 45.8 µM; also: nearly all actives have a fitted effect of over 35% in size
Procedure, shortened: as §1

[7] = Quantitative highthroughput screen to assess conditional lethalithy of SEM cells grown in Human Plasma-Like Medium with dialyzed fetal bovine serum (HPLM+ds) (AID 1963882); settings: SEM B-ALL cells in HPLM+ds, CellTiter-Glo viability, 48 h; series mostly up to 45.8 µM; also: nearly all actives have a fitted effect of over 35% in size
Procedure, shortened: as §1

[8] = Quantitative highthroughput screen to assess conditional lethalithy of SEM cells grown in RPMI1640 with unreated serum (RPMI+s) (AID 1963883); settings: SEM B-ALL cells, CellTiter-Glo viability, 48 h; series mostly up to 45.8 µM; also: nearly all actives have a fitted effect of over 35% in size
Procedure, shortened: as §1

[9] = Quantitative highthroughput screen to assess conditional lethalithy of SEM cells grown in RPMI1640 with dialyzed fetal bovine serum (RPMI+ds) (AID 1963884); settings: SEM B-ALL cells, RPMI+dialyzed FBS, CellTiter-Glo viability, 48 h; series mostly up to 45.8 µM; also: nearly all actives have a fitted effect of over 35% in size
Procedure, shortened: as §1

[10] = Cellular viability qHTS for adrenocortical cancer (ACC) cell line NCI-H295R (AID 1963990); settings: CellTiter-Glo ATP luminescence, 48 h; series mostly up to 46.1 µM; also: nearly all actives have a fitted effect of over 60% in size
Procedure, shortened: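 Viability of NCI-H295R after 48 h of treatment (final up to 46 uM) measured through cellular ATP luminescence.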

[11] = Cellular viability qHTS for adrenocortical cancer (ACC) cell line SW-13 (AID 1963989); settings: SW-13 ACC cells viability, CellTiter-Glo, 48 h; activity (max response): active compounds read low; also: nearly all actives have a fitted effect of over 65% in size;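 as to activity (max response): cells grown in serum-free medium with ITS supplement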
Procedure, shortened: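 Here, serum-free SW-13 cultures were dosed up to 46 uM. Following 48 h, ATP-dependent luminescence (CellTiter-Glo) reported viable cells, and logistic modeling produced IC50 values.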
Potency is read from the fitted curve at half-maximal effect.

SMILES	Potency [1]	Potency [2]	Potency [3]	Potency [4]	Potency [5]	Potency [6]	Potency [7]	Potency [8]	Potency [9]	Potency [10]	activity (max response) [11]	Potency [11]
O=[N+]([O-])c1cn2c(n1)OC[C@@H](OCc1ccc(OC(F)(F)F)cc1)C2	inactive	inactive	inactive	inactive	inactive	inactive	inactive	inactive	inactive	inactive		
O=c1c(-c2ccc(O)cc2)coc2cc(O)ccc12	inactive	inactive	inactive	inactive	inactive	inactive	inactive	inactive	inactive		-14.3%	
Nc1cccc(S(=O)(=O)N2CCCN(S(=O)(=O)c3ccc4c(c3)OCCO4)CC2)c1	inactive	inactive	inactive	inactive	inactive	inactive	inactive	inactive		inactive	-19.9%	
COCCCOc1ccnc(CS(=O)c2nc3ccccc3[nH]2)c1C (centres undefined)	inactive	inactive	inactive	inactive	inactive	inactive	inactive	inactive	inactive	inactive	10.6% and -5.29%	
O=C1CCc2cc(OCCCCc3nnnn3C3CCCCC3)ccc2N1	inactive	inactive	inactive	inactive	inactive	inactive	inactive	inactive	inactive	inactive		
COC(=O)N1CCN(Cc2cccc(NC(=O)Nc3ccc(C)nc3)c2F)CC1	inactive	inactive	inactive	inactive	inactive	inactive	inactive	inactive		inactive	-16.4%	
COc1ccc(-n2c(C)c([N+](=O)[O-])c3ccc(O)cc32)cc1	inactive	inactive	inactive	inactive	inactive	inactive	inactive	inactive	inactive	inactive	3.14%	
Cn1cc(-c2ccc3nnc(C(F)(F)c4ccc5ncccc5c4)n3n2)cn1	inactive	inactive	inactive	inactive	inactive	inactive	inactive	inactive	inactive	inactive	3.57%	
NS(=O)(=O)OC[C@@H]1C[C@@H](n2ccc3c(N[C@H]4CCc5ccccc54)ncnc32)C[C@H]1O	0.526 µM (active)	0.526 µM (active)	0.59 µM (active)	2.96 µM (active)	1.66 µM (active)	2.09 µM (active)	1.48 µM (active)	1.48 µM (active)	1.32 µM (active)			
O=c1cc(-c2ccc(O)c(O)c2)oc2cc(O)cc(O)c12	inactive	inactive	inactive	inactive	inactive	inactive	inactive	inactive	inactive	inactive		
CC(C)c1ccc(Cn2ccc3c4c(N)nc(NC5CC5)nc4ccc32)cc1	10.5 µM (active)	5.9 µM (active)	1.05 µM (active)	3.72 µM (active)	2.64 µM (active)	4.69 µM (active)	1.66 µM (active)	3.72 µM (active)	3.72 µM (active)	1.12 µM (active)		0.398 µM (active)
CCOC(=O)C1=C(C)NC(=S)NC1c1cccc(O)c1 (centres undefined)	0.148 µM (active)	0.264 µM (active)	0.235 µM (active)	0.187 µM (active)	0.296 µM (active)	0.148 µM (active)	0.0743 µM (active)	0.132 µM (active)	0.166 µM (active)	inactive		
CCN(C(=O)c1c(O)c2c(Cl)cccc2n(C)c1=O)c1ccccc1	1.66 µM (active)	2.64 µM (active)	1.32 µM (active)	3.32 µM (active)	1.66 µM (active)	2.35 µM (active)	0.59 µM (active)	0.332 µM (active)	0.418 µM (active)			7.94 µM (active)
CC(C)(C)c1cc(C(=O)O)c(NC(=O)Nc2ccc3[nH]ncc3c2)s1	inactive	inactive	inactive	inactive	inactive	inactive	inactive	inactive	inactive	inactive	-7.47%	
O=C(Nc1ccc(F)c(C(F)(F)F)c1)Nc1nnc(-c2ccncc2)s1	inactive	inactive	inactive	inactive	inactive	inactive	inactive	inactive		inactive	4.96%	
CC(C)(C)COc1ccc(-n2cc(C(=O)O)cn2)cc1C#N	inactive	inactive	inactive	inactive	inactive	inactive	inactive	inactive	inactive	inactive	0.955%	
N#CC(=C(O)c1ccc(Cl)cc1Cl)c1nc2cc(Cl)ccc2c(=O)[nH]1	inactive	inactive	inactive	inactive	inactive	inactive	inactive	inactive	inactive			
